Experimental data taken from the supplement of paper PMC10849652.
Targets with a hit are over-represented here; the source holds about 8,800 in all. About 0.5% of all pairs of compound and target were hits.

How the values were obtained:
Test in all cases: log2 fold change, soluble protein after heating vs DMSO (PISA); higher = thermal stabilisation; K562 lysate, 10 uM; active = over 0.2 and 3.5 SD of the protein, either way, in both replicates (recomputed)
alvocidib = compound: CN1CC[C@H](c2c(O)cc(O)c3c(=O)cc(-c4ccccc4Cl)oc23)[C@H](O)C1 [alvocidib]
Summary of the method: (§1)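 Log-two fold change in thermal stability relative to solvent controls is reported from duplicates. For each sample, crude K562 extract from dounce-homogenised pellets in PBS pH 7.4 with 1 mM MgCl2, at 1 mg/mL protein, was treated with 10 μM compound for 30 min. Aliquots heated for 3 min across 48°C-58°C were pooled, brought to 0.5% NP-40 at 4°C and cleared at 21,000xg for 90 min. The supernatant was quantified by TMTpro 16plex LC-MS/MS with channel sums equalised.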

Tubastatin A = compound: CN1CCc2c(c3ccccc3n2Cc2ccc(C(=O)NO)cc2)C1 [Tubastatin A]
Summary of the method: as §1

[1] = compound: CNC(=O)C1=CC=CC=C1NC2=NC(=NC=C2Cl)NC3=C(C=C(C=C3)N4CCOCC4)OC
Summary of the method: as §1

defactinib = compound: CNC(=O)c1ccc(Nc2ncc(C(F)(F)F)c(NCc3nccnc3N(C)S(C)(=O)=O)n2)cc1 [defactinib]
Summary of the method: as §1

[2] = compound: CNc1nc(-c2ccc3c(N)n[nH]c3c2)cc(N2C[C@@H](C(=O)NC3CCCCC3)CC[C@H]2C)n1
Summary of the method: as §1

encorafenib = compound: COC(=O)N[C@@H](C)CNc1nccc(-c2cn(C(C)C)nc2-c2cc(Cl)cc(NS(C)(=O)=O)c2F)n1 [encorafenib]
Summary of the method: as §1

[3] = compound: COC(=O)[C@H](CCSC)NC(=O)C1=C(C=C(C=C1)NC[C@H](CS)N)C2=CC=CC=C2
Summary of the method: as §1

alisertib = compound: COc1cc(Nc2ncc3c(n2)-c2ccc(Cl)cc2C(c2c(F)cccc2OC)=NC3)ccc1C(=O)O [alisertib]
Summary of the method: as §1

[4] = compound: COc1cc2nc(-c3cc(F)ccc3O)nc(N[C@@H]3CNC[C@H]3C(C)(C)O)c2cc1OC
Summary of the method: as §1

gefitinib = compound: COc1cc2ncnc(Nc3ccc(F)c(Cl)c3)c2cc1OCCCN1CCOCC1 [gefitinib]
Summary of the method: as §1

lapatinib = compound: CS(=O)(=O)CCNCc1ccc(-c2ccc3ncnc(Nc4ccc(OCc5cccc(F)c5)c(Cl)c4)c3c2)o1 [lapatinib]
Summary of the method: as §1

pictilisib = compound: CS(=O)(=O)N1CCN(Cc2cc3nc(-c4cccc5[nH]ncc45)nc(N4CCOCC4)c3s2)CC1 [pictilisib]
Summary of the method: as §1

crizotinib = compound: C[C@@H](Oc1cc(-c2cnn(C3CCNCC3)c2)cnc1N)c1c(Cl)ccc(F)c1Cl [crizotinib]
Summary of the method: as §1

[5] = compound: C[C@H](C1=CC=C(C=C1)C(=O)NC2=C3C=CNC3=NC=C2)N
Summary of the method: as §1

duvelisib = compound: C[C@H](Nc1ncnc2nc[nH]c12)c1cc2cccc(Cl)c2c(=O)n1-c1ccccc1 [duvelisib]
Summary of the method: as §1

gandotinib = compound: Cc1cc(Nc2cc(CN3CCOCC3)c3nc(C)c(Cc4ccc(Cl)cc4F)n3n2)n[nH]1 [gandotinib]
Summary of the method: as §1

tozasertib = compound: Cc1cc(Nc2cc(N3CCN(C)CC3)nc(Sc3ccc(NC(=O)C4CC4)cc3)n2)n[nH]1 [tozasertib]
Summary of the method: as §1

doramapimod = compound: Cc1ccc(-n2nc(C(C)(C)C)cc2NC(=O)Nc2ccc(OCCN3CCOCC3)c3ccccc23)cc1 [doramapimod]
Summary of the method: as §1

bafetinib = compound: Cc1ccc(NC(=O)c2ccc(CN3CC[C@H](N(C)C)C3)c(C(F)(F)F)c2)cc1Nc1nccc(-c2cncnc2)n1 [bafetinib]
Summary of the method: as §1

[6] = compound: Cc1cccc(CC(=O)N2CCc3c2ccc(-c2cn(C)c4ncnc(N)c24)c3F)n1
Summary of the method: as §1

Measured: log2 fold change

PCBP2 (UniProt H3BRU6)
inactive: alvocidib 0.033 | Tubastatin A -0.116 | [1] 0.082 | defactinib 0.061 | [2] 0.018 | encorafenib 0.04 | [3] 0.017 | alisertib -0.023 | [4] 0.072 | gefitinib -0.145 | lapatinib 0.116 | pictilisib -0.021 | crizotinib -0.04 | [5] 0.044 | duvelisib 0.028 | gandotinib 0.01 | tozasertib -0.112 | doramapimod -0.119 | bafetinib 0.079 | [6] -0.041

PFKFB3 isoform 4 (UniProt Q16875)
Chain of UniProt Q16875 (Q16875 whole entry, looked up): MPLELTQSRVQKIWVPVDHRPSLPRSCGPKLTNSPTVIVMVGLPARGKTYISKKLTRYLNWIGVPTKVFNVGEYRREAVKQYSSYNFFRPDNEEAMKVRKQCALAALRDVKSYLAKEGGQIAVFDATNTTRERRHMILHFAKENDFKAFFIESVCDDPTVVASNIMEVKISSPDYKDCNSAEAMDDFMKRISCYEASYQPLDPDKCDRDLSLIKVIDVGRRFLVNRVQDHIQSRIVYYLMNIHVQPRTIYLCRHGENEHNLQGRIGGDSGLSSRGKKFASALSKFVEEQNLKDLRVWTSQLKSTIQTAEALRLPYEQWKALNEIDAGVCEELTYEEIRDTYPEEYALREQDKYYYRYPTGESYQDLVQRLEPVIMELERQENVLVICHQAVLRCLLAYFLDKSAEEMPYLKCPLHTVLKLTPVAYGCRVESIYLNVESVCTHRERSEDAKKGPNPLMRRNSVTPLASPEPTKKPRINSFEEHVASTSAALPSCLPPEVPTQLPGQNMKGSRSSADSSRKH
inactive: alvocidib -0.012 | Tubastatin A -0.05 | [1] 0.058 | defactinib -0.006 | [2] 0.012 | encorafenib 0.041 | [3] -0.137 | alisertib -0.01 | [4] 0 | gefitinib -0.01 | lapatinib -0.228 | pictilisib -0.057 | crizotinib -0.021 | [5] 0.004 | duvelisib -0.009 | gandotinib -0.006 | tozasertib -0.003 | doramapimod 0.007 | bafetinib -0.03 | [6] 0.007

PPP2CA (UniProt P67775)
Chain of UniProt P67775 (P67775 whole entry, looked up): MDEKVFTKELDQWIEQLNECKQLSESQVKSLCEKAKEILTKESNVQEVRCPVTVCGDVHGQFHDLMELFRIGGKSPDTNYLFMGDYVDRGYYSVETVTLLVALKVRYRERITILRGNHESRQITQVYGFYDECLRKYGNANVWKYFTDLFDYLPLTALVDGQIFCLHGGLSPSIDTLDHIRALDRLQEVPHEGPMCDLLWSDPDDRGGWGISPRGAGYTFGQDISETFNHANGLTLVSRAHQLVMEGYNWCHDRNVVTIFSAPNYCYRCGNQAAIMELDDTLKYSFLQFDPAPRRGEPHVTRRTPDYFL
inactive: alvocidib -0.062 | Tubastatin A -0.018 | [1] 0.026 | defactinib -0.064 | [2] -0.019 | encorafenib 0.128 | alisertib -0.016 | [4] -0.013 | gefitinib -0.009 | lapatinib -0.028 | pictilisib -0.001 | crizotinib 0.159 | [5] 0.051 | duvelisib -0.024 | gandotinib -0.022 | tozasertib -0.116 | doramapimod -0.049 | bafetinib 0.053 | [6] 0.03
active: [3] -0.374

PDS5A (UniProt Q29RF7)
inactive: alvocidib 0.023 | Tubastatin A -0.21 | [1] 0.016 | defactinib 0.016 | [2] -0.054 | encorafenib 0.048 | [3] -0.003 | alisertib 0.014 | [4] 0 | gefitinib -0.005 | lapatinib -0.024 | pictilisib -0.053 | crizotinib -0.123 | [5] -0.09 | duvelisib 0.023 | gandotinib -0.127 | tozasertib 0.008 | doramapimod 0.006 | bafetinib -0.075 | [6] 0.125

PPP1R8 (UniProt Q12972)
Chain of UniProt Q12972 (Q12972 whole entry, looked up): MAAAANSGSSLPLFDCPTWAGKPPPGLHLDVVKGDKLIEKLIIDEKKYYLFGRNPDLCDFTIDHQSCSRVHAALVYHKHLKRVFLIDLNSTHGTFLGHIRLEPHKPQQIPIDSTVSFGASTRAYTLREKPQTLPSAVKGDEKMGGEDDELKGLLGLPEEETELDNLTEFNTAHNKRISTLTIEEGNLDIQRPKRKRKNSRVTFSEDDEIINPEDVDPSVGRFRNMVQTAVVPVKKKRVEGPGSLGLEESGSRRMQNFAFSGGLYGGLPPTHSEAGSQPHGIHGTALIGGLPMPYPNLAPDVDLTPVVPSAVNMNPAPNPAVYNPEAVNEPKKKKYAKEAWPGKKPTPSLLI
inactive: alvocidib -0.095 | Tubastatin A 0.028 | [1] -0.025 | defactinib -0.003 | [2] 0.044 | encorafenib 0.028 | [3] -0.049 | alisertib 0.022 | [4] -0.012 | gefitinib -0.05 | lapatinib 0.025 | pictilisib -0.008 | crizotinib 0.021 | [5] -0.236 | duvelisib -0.035 | gandotinib 0.108 | tozasertib -0.014 | doramapimod -0.011 | bafetinib -0.01 | [6] 0.091

PCBP3 (UniProt P57721)
Chain of UniProt P57721 (P57721 whole entry, looked up): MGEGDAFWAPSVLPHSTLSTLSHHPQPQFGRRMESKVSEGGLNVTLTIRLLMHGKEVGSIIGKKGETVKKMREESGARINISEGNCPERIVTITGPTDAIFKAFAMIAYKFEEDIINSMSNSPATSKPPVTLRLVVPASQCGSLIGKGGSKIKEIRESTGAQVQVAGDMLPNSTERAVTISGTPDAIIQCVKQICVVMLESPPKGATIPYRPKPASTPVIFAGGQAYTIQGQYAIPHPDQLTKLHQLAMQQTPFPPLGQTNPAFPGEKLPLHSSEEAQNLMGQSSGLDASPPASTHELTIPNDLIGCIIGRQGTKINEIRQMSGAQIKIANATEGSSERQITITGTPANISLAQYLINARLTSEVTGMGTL
inactive: alvocidib -0.015 | Tubastatin A 0.005 | [1] 0.022 | defactinib -0.039 | [2] 0.042 | encorafenib -0.006 | [3] -0.023 | alisertib 0.019 | [4] 0.015 | gefitinib -0.023 | lapatinib -0.031 | pictilisib -0.035 | crizotinib 0.002 | [5] -0.067 | duvelisib -0.014 | gandotinib 0.028 | tozasertib 0.001 | doramapimod 0.014 | bafetinib -0.03 | [6] 0.026

PI4K2B (UniProt Q8TCG2)
Chain of UniProt Q8TCG2 (Q8TCG2 whole entry, looked up): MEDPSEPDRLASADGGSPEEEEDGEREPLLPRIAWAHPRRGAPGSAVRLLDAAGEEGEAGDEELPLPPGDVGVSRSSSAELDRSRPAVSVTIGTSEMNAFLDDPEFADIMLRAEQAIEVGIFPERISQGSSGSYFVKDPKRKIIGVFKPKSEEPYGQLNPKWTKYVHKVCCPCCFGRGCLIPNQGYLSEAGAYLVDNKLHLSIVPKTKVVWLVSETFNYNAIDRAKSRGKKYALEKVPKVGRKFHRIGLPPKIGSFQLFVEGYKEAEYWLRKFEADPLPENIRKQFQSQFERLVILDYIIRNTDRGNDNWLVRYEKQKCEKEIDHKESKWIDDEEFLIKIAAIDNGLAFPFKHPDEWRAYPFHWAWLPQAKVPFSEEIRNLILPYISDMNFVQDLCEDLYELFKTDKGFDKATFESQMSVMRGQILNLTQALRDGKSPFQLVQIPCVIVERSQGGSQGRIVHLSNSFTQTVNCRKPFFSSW
inactive: alvocidib -0.263 | Tubastatin A 0.12 | [1] -0.04 | defactinib -0.081 | [2] -0.057 | encorafenib 0.041 | [3] -0.005 | alisertib -0.068 | [4] -0.011 | gefitinib 0.107 | lapatinib 0.009 | pictilisib 0.039 | crizotinib -0.203 | [5] 0.134 | duvelisib 0.143 | gandotinib 0.041 | tozasertib 0.019 | doramapimod -0.026 | bafetinib -0.017 | [6] 0.003

PUF60 (UniProt Q9UHX1)
Chain of UniProt Q9UHX1 (Q9UHX1 whole entry, looked up): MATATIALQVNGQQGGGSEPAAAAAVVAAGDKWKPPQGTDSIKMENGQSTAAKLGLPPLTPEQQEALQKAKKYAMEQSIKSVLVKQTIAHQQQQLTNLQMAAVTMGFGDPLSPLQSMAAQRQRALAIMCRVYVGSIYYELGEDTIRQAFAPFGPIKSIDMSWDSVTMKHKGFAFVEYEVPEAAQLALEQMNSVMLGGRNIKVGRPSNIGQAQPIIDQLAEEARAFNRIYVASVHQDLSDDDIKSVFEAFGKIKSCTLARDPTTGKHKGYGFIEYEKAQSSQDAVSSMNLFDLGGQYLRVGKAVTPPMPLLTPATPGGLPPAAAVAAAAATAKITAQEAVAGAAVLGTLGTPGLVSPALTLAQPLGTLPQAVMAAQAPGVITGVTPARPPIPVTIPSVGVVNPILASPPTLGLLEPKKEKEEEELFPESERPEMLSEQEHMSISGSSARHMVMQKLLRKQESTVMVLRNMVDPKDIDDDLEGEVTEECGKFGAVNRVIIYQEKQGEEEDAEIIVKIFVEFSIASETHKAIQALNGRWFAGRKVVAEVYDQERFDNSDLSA
inactive: alvocidib 0.003 | Tubastatin A 0.019 | [1] -0.02 | defactinib -0.012 | [2] 0.008 | encorafenib -0.013 | [3] 0.019 | alisertib 0.005 | [4] -0.009 | gefitinib -0.022 | lapatinib 0 | pictilisib -0.037 | crizotinib 0.036 | [5] 0.092 | duvelisib -0.01 | gandotinib -0.05 | tozasertib -0.017 | doramapimod -0.012 | bafetinib 0.012 | [6] -0.058

PIP4K2C (UniProt Q8TBX8)
Chain of UniProt Q8TBX8 (Q8TBX8 whole entry, looked up): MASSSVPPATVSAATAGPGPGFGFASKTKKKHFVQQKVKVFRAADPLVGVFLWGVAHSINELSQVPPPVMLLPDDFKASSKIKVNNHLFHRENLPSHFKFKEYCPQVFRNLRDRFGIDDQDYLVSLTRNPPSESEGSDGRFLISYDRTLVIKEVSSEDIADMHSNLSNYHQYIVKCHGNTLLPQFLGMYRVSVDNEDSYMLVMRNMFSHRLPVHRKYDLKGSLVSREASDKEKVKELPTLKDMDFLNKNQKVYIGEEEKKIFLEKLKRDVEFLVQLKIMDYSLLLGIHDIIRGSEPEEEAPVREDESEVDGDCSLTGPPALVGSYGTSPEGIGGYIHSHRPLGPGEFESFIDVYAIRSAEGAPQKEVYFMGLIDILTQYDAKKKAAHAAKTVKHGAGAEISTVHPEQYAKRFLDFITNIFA
active: alvocidib 0.47 | bafetinib 0.664
inactive: Tubastatin A 0.022 | [1] 0.125 | defactinib 0.092 | [2] -0.07 | encorafenib 0.139 | [3] -0.085 | alisertib 0.013 | [4] 0.104 | gefitinib 0.083 | lapatinib -0.043 | pictilisib 0.063 | crizotinib -0.036 | [5] -0.128 | duvelisib 0.033 | gandotinib 0.109 | tozasertib -0.06 | doramapimod 0.006 | [6] -0.032

PRKACB isoform 2 (UniProt P22694)
active: [4] 0.51
inactive: alvocidib 0.006 | Tubastatin A 0.003 | [1] 0.011 | defactinib 0.117 | [2] 0.118 | encorafenib -0.018 | [3] -0.05 | alisertib 0 | gefitinib 0.006 | lapatinib -0.063 | pictilisib -0.042 | crizotinib -0.018 | [5] 0.141 | duvelisib 0.024 | gandotinib -0.071 | tozasertib -0.001 | doramapimod -0.023 | bafetinib -0.04 | [6] -0.131

PRMT7 (UniProt Q9NVM4)
Chain of UniProt Q9NVM4 (Q9NVM4 whole entry, looked up): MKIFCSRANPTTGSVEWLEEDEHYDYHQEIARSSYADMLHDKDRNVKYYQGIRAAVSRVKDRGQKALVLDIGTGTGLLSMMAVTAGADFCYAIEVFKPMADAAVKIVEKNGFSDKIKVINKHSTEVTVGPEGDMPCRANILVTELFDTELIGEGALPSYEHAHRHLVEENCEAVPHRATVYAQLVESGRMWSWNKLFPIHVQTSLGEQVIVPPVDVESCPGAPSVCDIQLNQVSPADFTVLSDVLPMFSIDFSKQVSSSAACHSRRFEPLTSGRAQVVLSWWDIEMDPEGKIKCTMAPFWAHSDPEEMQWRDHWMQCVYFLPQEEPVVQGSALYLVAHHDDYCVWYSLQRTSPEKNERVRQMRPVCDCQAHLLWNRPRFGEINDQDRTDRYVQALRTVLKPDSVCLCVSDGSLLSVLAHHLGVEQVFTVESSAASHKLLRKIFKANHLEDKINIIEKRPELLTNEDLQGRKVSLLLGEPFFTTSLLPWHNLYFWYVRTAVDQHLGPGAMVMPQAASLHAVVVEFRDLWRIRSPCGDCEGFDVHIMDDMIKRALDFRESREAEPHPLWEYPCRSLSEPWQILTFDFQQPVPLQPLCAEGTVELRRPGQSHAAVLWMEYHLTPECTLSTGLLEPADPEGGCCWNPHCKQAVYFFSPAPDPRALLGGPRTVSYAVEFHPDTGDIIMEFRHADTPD
inactive: alvocidib 0.017 | Tubastatin A -0.069 | [1] 0.024 | defactinib -0.047 | [2] 0.002 | encorafenib 0.012 | alisertib -0.015 | [4] 0.007 | gefitinib 0 | lapatinib -0.006 | pictilisib 0 | crizotinib 0.025 | [5] -0.014 | duvelisib 0.035 | gandotinib -0.045 | tozasertib 0.039 | doramapimod -0.025 | bafetinib -0.01 | [6] -0.008
active: [3] 0.286

PWP1 (UniProt Q13610)
active: [5] 0.488
inactive: alvocidib 0.063 | Tubastatin A -0.017 | [1] -0.012 | defactinib 0.002 | [2] -0.046 | encorafenib 0.046 | [3] -0.013 | alisertib -0.014 | [4] 0.008 | gefitinib -0.017 | lapatinib 0.041 | pictilisib -0.001 | crizotinib 0.003 | duvelisib 0.055 | gandotinib -0.052 | tozasertib 0 | doramapimod -0.125 | bafetinib 0.032 | [6] -0.084

PRKCA (UniProt P17252)
inactive: alvocidib 0.034 | Tubastatin A -0.005 | [1] -0.027 | defactinib 0.032 | [2] -0.041 | encorafenib 0.048 | [3] -0.041 | alisertib -0.031 | [4] 0.133 | gefitinib -0.038 | lapatinib -0.041 | pictilisib -0.021 | crizotinib -0.019 | [5] 0.054 | duvelisib -0.057 | gandotinib -0.207 | tozasertib 0.021 | doramapimod -0.023 | bafetinib -0.069 | [6] -0.079

POLR2B (UniProt P30876)
inactive: alvocidib -0.008 | Tubastatin A -0.092 | [1] 0.057 | defactinib 0.004 | [2] -0.026 | encorafenib 0.022 | [3] 0.121 | alisertib 0.002 | [4] -0.018 | gefitinib 0.012 | lapatinib 0.009 | pictilisib -0.048 | crizotinib -0.054 | [5] -0.032 | duvelisib 0.001 | gandotinib -0.018 | tozasertib -0.016 | doramapimod 0.046 | bafetinib -0.067 | [6] 0.036

PPME1 isoform 4 (UniProt Q9Y570)
Chain of UniProt Q9Y570 (Q9Y570 whole entry, looked up): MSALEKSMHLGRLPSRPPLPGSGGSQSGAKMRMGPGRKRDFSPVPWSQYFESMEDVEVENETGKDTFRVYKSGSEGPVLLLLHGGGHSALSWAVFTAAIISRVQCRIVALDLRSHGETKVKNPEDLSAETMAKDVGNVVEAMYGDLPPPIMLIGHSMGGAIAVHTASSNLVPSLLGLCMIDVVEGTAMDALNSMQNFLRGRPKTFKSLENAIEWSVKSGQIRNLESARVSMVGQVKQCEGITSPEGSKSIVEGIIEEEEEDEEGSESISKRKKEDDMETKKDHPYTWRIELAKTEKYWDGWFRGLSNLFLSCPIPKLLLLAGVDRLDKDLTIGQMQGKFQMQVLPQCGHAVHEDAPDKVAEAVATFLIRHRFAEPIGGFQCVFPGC
inactive: alvocidib 0.01 | Tubastatin A 0.024 | [1] 0.008 | defactinib 0.024 | [2] 0.002 | encorafenib -0.001 | [3] -0.066 | alisertib 0.031 | [4] 0.005 | gefitinib 0.002 | lapatinib -0.014 | pictilisib 0.009 | crizotinib 0.005 | [5] -0.014 | duvelisib 0.002 | gandotinib -0.002 | tozasertib 0.048 | doramapimod 0.026 | bafetinib 0.052 | [6] -0.006

PPIE (UniProt Q9UNP9)
Chain of UniProt Q9UNP9 (Q9UNP9 whole entry, looked up): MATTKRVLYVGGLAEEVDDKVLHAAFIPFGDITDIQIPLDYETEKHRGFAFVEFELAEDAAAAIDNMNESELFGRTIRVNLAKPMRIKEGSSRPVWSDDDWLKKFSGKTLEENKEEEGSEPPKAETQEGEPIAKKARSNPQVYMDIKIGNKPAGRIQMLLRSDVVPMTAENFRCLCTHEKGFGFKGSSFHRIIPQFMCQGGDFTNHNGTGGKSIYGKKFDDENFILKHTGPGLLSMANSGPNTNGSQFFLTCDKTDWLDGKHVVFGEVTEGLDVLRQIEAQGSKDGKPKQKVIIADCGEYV
inactive: alvocidib -0.131 | Tubastatin A 0.025 | [1] -0.047 | defactinib -0.018 | [2] 0.023 | encorafenib -0.025 | [3] -0.041 | alisertib -0.036 | [4] 0.005 | gefitinib 0.034 | lapatinib 0.03 | pictilisib 0 | crizotinib -0.02 | [5] -0.234 | duvelisib 0.006 | gandotinib 0.144 | tozasertib 0.014 | doramapimod 0.062 | bafetinib 0.009 | [6] 0.102
